esBAF inh = blocks esBAF chromatin remodeling in mouse ES cells; reporter increase, % at 12.5 µM; AID 602393; actives 2% (n = 350,000); Bmi1-luciferase knock-in reporter, 24 h; 100% = twice the neutral-well signal; in the data active = activation above about 40%; inconclusive = no clear call, values can overlap the other calls;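 also: a rise in the Bmi1 reporter signal indicates esBAF inhibition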
Env fusion inh = HIV envelope-mediated fusion inhibition. HeLa-JRFL Env/CEM21 cell fusion, luciferase. inhibition, % at 12.3 µM. actives 1.1% (n = 360,000). AID 651610;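 active = mean replicate inhibition score of at least 50 and every replicate individually at or above 50; inconclusive = only one of the two criteria met; inactive = mean below 50 and not all replicates reaching 50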
Wnt bcat act = Wnt/beta-catenin pathway activation; Wnt/beta-catenin reporter cell assay, activator, plate reader; activation, % at 9.35 µM; actives 1.2% (n = 300,000); AID 743398; in the data active = activation above about 30%, passing the limit was not always enough; inconclusive = no clear call, values can overlap the other calls
MITF TRPM1 HTS = activators of MITF-driven TRPM1 promoter activity in SK-MEL-5 cells. SK-MEL-5 TRPM1-promoter luciferase, 24 h; % of positive control, neutral wells = 0. activation, % at 12.5 µM. actives 0.75% (n = 300,000);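 active = mean activation of at least 80% with every replicate also reaching 80%; inconclusive = mean reaches 80% but some replicate falls short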
miR-122 sensor = miR-122 inhibition in Huh7 cells. Huh7 miR-122 Renilla luciferase sensor, 48 h; neutral wells = 0, positive control = 100. activation (reporter increase), % at 12.5 µM. actives 0.3% (n = 340,000). AID 602342;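 active = mean replicate activation score at least 90 and every replicate individually at or above 90; inconclusive = only one of the two criteria met; inactive = neither criterion met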;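 also: higher luciferase means less miR-122 activity so hits act as miR-122 inhibitors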
A number is an active result; n = inactive; u = inconclusive; x = no result given; + = active, no number; [ ] = another dose, or the depositor's remark. Only some compounds are listed: those with a hit (about 3.4% of all), similar ones and a draw of the others.

SMILES	esBAF inh	Env fusion inh	Wnt bcat act	MITF TRPM1 HTS	miR-122 sensor
Cc1ccccc1-c1ccc([C@H]2[C@@H](CO)N3CCCCN(C(=O)NC4CCCC4)C[C@H]23)cc1	n	x	x	x	n
C[C@H]1CN([C@@H](C)CO)C(=O)Cc2cc(NS(=O)(=O)c3cn(C)cn3)ccc2O[C@@H]1CN(C)Cc1ccncc1	n	x	x	x	n
BrC(=C\c1ccccc1)/C=N/Nc1nc2ccccc2[nH]1	x	n	33.1	n	n
O=C(Nc1ccc(C(=O)c2ccccc2)cc1)c1ccccc1	61	n	51	127	x
COc1ccc(S(=O)(=O)NC[C@@H]2CC[C@H]3[C@H](CN3Cc3cc(F)ccc3F)O2)cc1	x	59.9[16.7 µM]	x	x	x
CCOC(=O)c1c(-c2ccc(OC)cc2)oc2cc(Br)c(O)cc12	n	n	n	n	n
N#CC1=C(N)NC(SCC(=O)c2ccc(Br)cc2)=C(C#N)C12CCCCC2	x	n	n	n	n
C[C@@H]1CN([C@@H](C)CO)C(=O)Cc2cc(NS(C)(=O)=O)ccc2O[C@@H]1CN(C)Cc1ccc(C(=O)O)cc1	n	n	x	x	n
Nc1nc(Nc2ccccc2F)sc1C(=O)c1ccccc1	x	n	35	100	x
CCCCc1nc2cc(C(=O)NC(C)c3cnn(C)c3)ccc2o1 (configuration not stated)	61	n	n	n	n
CCOC(=O)c1ccc(NC(=O)C2C3CCC(C3)C2C(=O)O)cc1 (configuration not stated)	n	x	n	n	n
C[C@@H]1CN([C@@H](C)CO)C(=O)CCCn2cc(nn2)CO[C@@H]1CN(C)C	n	x	x	x	n
CC[C@@]1(C(=O)OC)N[C@H](CN(C)C(=O)c2ccc(C(C)(C)C)cc2)[C@@H]2C(=O)N(Cc3ccccc3)C(=O)[C@@H]21	n	79	n	n	x
CC(C)c1ccc(OCc2nc(-c3ccccn3)no2)c(Br)c1	n	n	76	n	n
C/C=C/c1cnc2c(c1)C(=O)N([C@H](C)CO)C[C@H](C)[C@H](CN(C)C(=O)Cc1ccccc1)O2	n	n	x	x	n
Cc1cccc(S(=O)(=O)N2CCCCN3[C@H](CO)[C@H](c4ccc(C#CC5CC5)cc4)[C@H]3C2)c1	x	x	x	x	n
Cc1sc(NC(=S)NC(=O)c2ccco2)c(C(N)=O)c1C	48.6	n	n	n	x
C[C@H]1CN([C@@H](C)CO)C(=O)Cc2cc(NC(=O)Nc3ccc(C(F)(F)F)cc3)ccc2O[C@@H]1CN(C)Cc1ccc(-c2ccccc2)cc1	n	n	x	x	n
C[C@@H]1CN([C@@H](C)CO)C(=O)Cc2cc(NC(=O)Nc3ccc(C(F)(F)F)cc3)ccc2O[C@@H]1CN(C)C(=O)Nc1cccc2ccccc12	n	n	x	x	265[16.7 µM]
CCOc1ccc(-c2c(=O)n(OCc3ccccn3)c3ccccc3[n+]2[O-])cc1	n	n	n	n	n
CO[C@@H]1CN(C)C(=O)c2cc(NC(=O)c3cc(C)on3)ccc2OC[C@@H](C)N(C(=O)C2CC2)C[C@H]1C	n	x	x	x	n
Clc1cccc(Nc2ncnc3c2cnn3-c2ccccc2)c1	64.5	n	n	n	n
Fc1ccccc1OCCCCN1CCCCC1	n	n	n	+	n
CN(C)CC(=O)Nc1ccc2c(c1)[C@@H]1C[C@@H](CC(=O)N(C)C)O[C@H](CO)[C@@H]1O2	n	x	x	x	n
Clc1ccc(Cl)c2sc(N3CCOCC3)nc12	n	n	x	n	n
SMILES	esBAF inh	Env fusion inh	Wnt bcat act	MITF TRPM1 HTS	miR-122 sensor
Cn1c(N)c(C(=O)Nc2ccc3ccccc3c2)sc1=S	n	n	x	107	n
O=C(Nc1ccc2oc(-c3cccc(F)c3)nc2c1)c1ccccc1F	x	x	n	n	x
CCCc1cc2c(=O)c(-c3ccc4c(c3)OCCO4)coc2cc1OS(C)(=O)=O	x	n	n	n	x
CCC(=O)Nc1ccc2c(c1)OC[C@@H](C)N(C(=O)CN(C)C)C[C@@H](C)[C@@H](OC)CN(C)C2=O	n	n	x	x	n
O=S(=O)(NCCc1ccncc1)c1cc(Br)ccc1F	n	n	n	n	123.5
S=C(Nc1ccc2nsnc2c1)N1CCCCCC1	x	n	n	94	x
Nc1nonc1C(=O)NCCNCc1cc(Br)ccc1OCc1ccc(F)cc1	n	67	x	n	n
C=CCn1c(SCC(=O)NCc2ccco2)nc2sc3c(c2c1=O)CCC3	x	65	n	n	n
O=C(N[C@@H]1CC[C@H](CC(=O)N2CCOCC2)O[C@@H]1CO)c1ccccn1	n	x	x	x	x

Compound activity as filed in PubChem BioAssay.
